Holding throughout (parameters): species or system human, MV4-11 + K-562 + COLO205 + SK-N-BE2 + OVCAR-8
For one experiment, the system named is BUB1. The settings on record: read-out: apparent Kd, n = 1.
The next experiment relates to EPHA2. The settings on record: read-out: apparent Kd, n = 1.
Another experiment relates to HCK. The settings on record: read-out: apparent Kd, n = 1.
The next experiment deals with PRKAA2. The settings on record: read-out: apparent Kd, n = 1.
For the next experiment, the system named is PTK6. Particulars: read-out: apparent Kd, n = 1.
The subject of a further experiment is SRC. The settings on record: read-out: apparent Kd, n = 1.
A further experiment has as its system YES1. The settings on record: read-out: apparent Kd, n = 1.
For the next experiment, the system named is CSNK1E. The settings on record: read-out: apparent Kd, n = 1.
For another experiment, the system named is PRKX. Particulars: read-out: apparent Kd, n = 1.
The next experiment concerns ROCK2. The settings on record: read-out: apparent Kd, compound concentrations: 100 nM and 1000 nM (sheet 'Samples'), n = 1.
A further experiment deals with PHKG2. Particulars: read-out: apparent Kd, n = 1.
For another experiment, the system named is MAPK8. Particulars: read-out: apparent Kd, n = 1.
For another experiment, the system named is RIOK2. The settings on record: read-out: apparent Kd, n = 1.
Another experiment deals with RPS6KA4. Particulars: read-out: apparent Kd, n = 1.
For another experiment, the system named is STK16. Particulars: read-out: apparent Kd, n = 1.
The test system of the next experiment is STK3. The settings on record: read-out: apparent Kd, n = 1.
The test system of a further experiment is TNIK. The settings on record: read-out: apparent Kd; compound concentrations: 100 nM and 1000 nM (sheet 'Samples'), CATDS: 3.2855545776320001E-2; n = 1.
For another experiment, the system named is ADCK1. The settings on record: read-out: apparent Kd; compound concentrations: 100 nM and 1000 nM (sheet 'Samples'), CATDS: 5.0791005267813499E-3; n = 1.
The next experiment concerns CDK17. Particulars: read-out: apparent Kd; compound concentrations: 100 nM and 1000 nM (sheet 'Samples'), CATDS: 5.1710144175889199E-3; n = 1.
The next experiment has as its system CSNK1A1. Particulars: read-out: apparent Kd; compound concentrations: 100 nM and 1000 nM (sheet 'Samples'), CATDS: 5.1324512690416697E-3; n = 1.
Where [1] appears, read: compound concentrations:100 nM and 1000 nM (sheet 'Samples').

The structures appear in SMILES notation. Read-outs that look alike come from different tables or passages of the source.

Turning to `Cl.Nc1c(C(=O)c2cccc(C#CCN3CCCCC3)c2)cnn1-c1ccc(F)cc1` [RO1154461-001], the potency estimated from few doses in the experiment on BUB1 (compound concentrations: 100 nM and 1000 nM (sheet 'Samples'), CATDS: 1.00986377445768E-2) is 1860 nM; in the experiment on EPHA2 (compound concentrations: 100 nM and 1000 nM (sheet 'Samples'), CATDS: 1.6105152878217399E-2), 472 nM; with HCK (compound concentrations: 100 nM and 1000 nM (sheet 'Samples'), CATDS: 1.18075673820272E-2) it was 1060 nM; in the experiment with PRKAA2 (compound concentrations: 100 nM and 1000 nM (sheet 'Samples'), CATDS: 1.20335296051875E-2), 1000 nM; in the experiment with PTK6 (compound concentrations: 100 nM and 1000 nM (sheet 'Samples'), CATDS: 1.35601917152245E-2), 717 nM; with SRC (compound concentrations: 100 nM and 1000 nM (sheet 'Samples'), CATDS: 1.30987485498882E-2), 787 nM. Besides, the potency estimated from few doses in the experiment on YES1 (compound concentrations: 100 nM and 1000 nM (sheet 'Samples'), CATDS: 1.4471532311659799E-2) was 608 nM.

For `Cc1cccc(-c2nc(Nc3ccncc3)c3sccc3n2)n1` [GW869641X], in the experiment on CSNK1E (setting [1]), the potency estimated from few doses is 418 nM.

Regarding `CCn1c(-c2nonc2N)nc2c(C#CC(C)(C)O)nc(OC[C@@H](N)c3ccccc3)cc21` [GSK938890A], the potency estimated from few doses in the experiment on PRKX (compound concentrations: 100 nM and 1000 nM (sheet 'Samples'), CATDS: 0.16139090072401199) was 36.6 nM; in the experiment on ROCK2 (CATDS: 5.36427183140821E-2) it was 1160 nM.

Turning to `Cc1ccc2c(-c3ccncc3)c(-c3ccc(F)cc3)nn2c1.Cl` [GW461484A], the potency estimated from few doses in the experiment on CSNK1E (setting [1]) is 673 nM; with EPHA2 (setting [1]), 754 nM; in the experiment with HCK (setting [1]), 755 nM; in the experiment on PHKG2 (setting [1]), 1600 nM; with PRKAA2 (setting [1]), 1840 nM; in the experiment with PTK6 (setting [1]), 871 nM. For the same compound, the potency estimated from few doses with SRC (setting [1]) was 593 nM; with YES1 (setting [1]), 556 nM.

As to `CCn1c(-c2nonc2N)nc2c(C#CC(C)(C)O)nc(OCCN)cc21.CCn1c(-c2nonc2N)nc2c(C#CC(C)(C)O)nc(OCCN)cc21.Cl.Cl` [GSK902056A], the potency estimated from few doses in the experiment with PRKX (setting [1]) was 176 nM.

Turning to `CNC(=O)c1ccccc1Nc1nc(Nc2ccc(N3CCOCC3)cc2)ncc1Cl.Cl` [GSK1576028A], the potency estimated from few doses with HCK (setting [1]) is 676 nM; in the experiment with MAPK8 (setting [1]) it was 88.4 nM; with PRKAA2 (setting [1]), 688 nM; with PTK6 (setting [1]) it was 297 nM; with RIOK2 (setting [1]) it was 2140 nM; in the experiment with RPS6KA4 (setting [1]), 427 nM. The potency estimated from few doses in the experiment with SRC (setting [1]) was 1280 nM; in the experiment on STK16 (setting [1]), 1770 nM; in the experiment on STK3 (setting [1]) it was 1270 nM; in the experiment on YES1 (setting [1]) it was 322 nM.

Consider `CCn1c(-c2nonc2N)nc2c(-c3ccccc3)ncc(OCCCN)c21.CCn1c(-c2nonc2N)nc2c(-c3ccccc3)ncc(OCCCN)c21.O=C(O)C(F)(F)F.O=C(O)C(F)(F)F` [GSK260205A], for which the potency estimated from few doses with BUB1 (compound concentrations: 100 nM and 1000 nM (sheet 'Samples'), CATDS: 0.117322615111941) was 59 nM; with CSNK1E (compound concentrations: 100 nM and 1000 nM (sheet 'Samples'), CATDS: 3.6163147578600598E-2), 706 nM; with TNIK it was 950 nM.

As for `Cn1ncc2c(N)ncnc21` [SKF-18267], the potency estimated from few doses in the experiment on ADCK1 is 789 nM; in the experiment on BUB1 (compound concentrations: 100 nM and 1000 nM (sheet 'Samples'), CATDS: 3.8134095637251098E-3) it was 1510 nM; with CDK17, 762 nM; with CSNK1A1, 773 nM; in the experiment with CSNK1E (compound concentrations: 100 nM and 1000 nM (sheet 'Samples'), CATDS: 4.2831601683339304E-3) it was 1130 nM; in the experiment on EPHA2 (compound concentrations: 100 nM and 1000 nM (sheet 'Samples'), CATDS: 6.1597951567788304E-3), 555 nM. Also, the potency estimated from few doses is 997 nM in the experiment with HCK (compound concentrations: 100 nM and 1000 nM (sheet 'Samples'), CATDS: 4.5358126876330496E-3); 1370 nM in the experiment with MAPK8 (compound concentrations: 100 nM and 1000 nM (sheet 'Samples'), CATDS: 3.9571355950897801E-3); 1100 nM in the experiment on PHKG2 (compound concentrations: 100 nM and 1000 nM (sheet 'Samples'), CATDS: 4.3394023432843602E-3); 815 nM in the experiment on PTK6 (compound concentrations: 100 nM and 1000 nM (sheet 'Samples'), CATDS: 4.9971490936353098E-3); 705 nM in the experiment with RIOK2 (compound concentrations: 100 nM and 1000 nM (sheet 'Samples'), CATDS: 5.3875103826164002E-3); 891 nM in the experiment with ROCK2 (CATDS: 4.7820751865343299E-3). Further, the potency estimated from few doses with RPS6KA4 (compound concentrations: 100 nM and 1000 nM (sheet 'Samples'), CATDS: 4.17505153349991E-3) is 1200 nM; with SRC (compound concentrations: 100 nM and 1000 nM (sheet 'Samples'), CATDS: 7.2051481672215003E-3), 429 nM; in the experiment on STK16 (compound concentrations: 100 nM and 1000 nM (sheet 'Samples'), CATDS: 4.0331507933998702E-3) it was 1310 nM; with STK3 (compound concentrations: 100 nM and 1000 nM (sheet 'Samples'), CATDS: 4.2986396089691199E-3), 1120 nM; with YES1 (compound concentrations: 100 nM and 1000 nM (sheet 'Samples'), CATDS: 6.9300225951379104E-3), 456 nM.

Turning to `Fc1ccc(-c2c(-c3ccncc3)[nH]c3cccnc23)cc1` [RO1153853-000], the potency estimated from few doses in the experiment on BUB1 (compound concentrations: 100 nM and 1000 nM (sheet 'Samples'), CATDS: 4.9666048128405298E-2) was 1690 nM; with CSNK1E (compound concentrations: 100 nM and 1000 nM (sheet 'Samples'), CATDS: 9.9990073063758705E-2), 274 nM.

For the compound `O=C1NC(=O)C(N2CCc3ccccc32)=C1c1ccccc1Cl` [SB-373598], the potency estimated from few doses in the experiment with BUB1 (setting [1]) was 1690 nM; with EPHA2 (setting [1]), 87.4 nM; in the experiment on HCK (setting [1]), 312 nM; in the experiment with PHKG2 (setting [1]), 872 nM; in the experiment on PRKAA2 (setting [1]), 694 nM; in the experiment on PRKX (setting [1]), 367 nM. Moreover, the potency estimated from few doses is 606 nM in the experiment with PTK6 (setting [1]), 1220 nM in the experiment with RPS6KA4 (setting [1]), 134 nM with SRC (setting [1]) and 128 nM in the experiment with YES1 (setting [1]).

These data come from PMC11062922 (Nature Chemical Biology, 2023).
